Shown are actives, neighbours in structure and some others; about 21% of the full set was active somewhere.
DT40 TDP1 no CPT – qHTS for Inhibitors of human tyrosyl-DNA phosphodiesterase 1 (TDP1): qHTS in cells in absence of CPT | DT40 Tdp1-/- hTDP1 cells, no CPT, ATP luminescence, 48 h | Potency, µM (doses to about 46.2 µM), actives largely listed as inhibitors | hit rate 15% among 420,000 | AID 686978, 2013; also: nearly all actives have a fitted effect of over 55% in size
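Growth of hTDP1-complemented DT40 Tdp1-knockout cells is measured by ATP luminescence after at least 48 hr compound exposure at 37 °C, with DMSO substituting for the 20 nM CPT used in the parallel screen.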
ELG1 DNA repair – blocks ELG1-dependent DNA repair in HEK293T cells | HEK293T ELG1-luciferase reporter, luminescence, 16 h; DNA damage induced by 5-fluorouridine | Potency, µM (doses to about 46.1 µM), most hits filed as inhibitors | hit rate 2.3% among 330,000 | AID 504467; also: nearly all actives have a fitted effect of over 55% in size
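Overnight (16 hr) co-exposure of 2,000 cells/well to 5-fluorouridine and compound at 37 °C preceded detection. Luciferase was quantified via ONE-Glo luminescence; loss of signal denotes inhibition.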
RORg inh – blocks mouse ROR gamma transcriptional activity. hit rate 5.4% among 310,000. P51450. Drosophila S2 Gal4-RORgamma UAS-luciferase reporter, 20 h. Potency, µM (top dose mostly 53.6 µM), usual class: inhibitors. AID 2551; also: nearly all actives have a fitted effect of over 60% in size
Target sequence (P51450 whole entry, looked up, the tested form may be a part): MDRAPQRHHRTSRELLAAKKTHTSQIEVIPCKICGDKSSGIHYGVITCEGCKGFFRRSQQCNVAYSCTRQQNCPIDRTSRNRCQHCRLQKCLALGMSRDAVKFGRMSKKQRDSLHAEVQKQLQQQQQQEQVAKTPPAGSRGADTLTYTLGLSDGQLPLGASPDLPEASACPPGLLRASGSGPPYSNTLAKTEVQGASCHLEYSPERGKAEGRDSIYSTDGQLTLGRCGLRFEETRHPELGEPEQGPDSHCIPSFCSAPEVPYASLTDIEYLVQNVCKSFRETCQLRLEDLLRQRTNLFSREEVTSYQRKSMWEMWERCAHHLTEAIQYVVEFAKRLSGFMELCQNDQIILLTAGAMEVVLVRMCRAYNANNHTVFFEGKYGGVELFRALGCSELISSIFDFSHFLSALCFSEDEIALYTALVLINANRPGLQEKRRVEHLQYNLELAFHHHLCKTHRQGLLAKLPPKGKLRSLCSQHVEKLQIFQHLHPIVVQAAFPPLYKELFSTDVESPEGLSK
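ROR gamma transcriptional activity was tracked as Gal4-UAS luciferase output in stably transfected Drosophila Schneider cells, with compound added 1 hr before 700 uM copper sulfate induction and a 20 hr ambient-temperature incubation.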
TDP1 cell CPT – DT40-hTDP1 cell growth loss with CPT; chicken DT40 Tdp1-/-;hTDP1 cells + 20 nM CPT, ATP luminescence, 48 h; Potency, µM (doses to about 46.2 µM), actives largely listed as inhibitors; hit rate 12% among 420,000; AID 686979; also: nearly all actives have a fitted effect of over 55% in size
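Chicken DT40 Tdp1-/- cells complemented with human TDP1, 400 cells/well, exposed to compounds plus 20 nM camptothecin for at least 48 h at 37 C; viability read as ATP content by CellTiter-Glo luminescence.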
IL-1B inflam inh – blocks inflammasome-driven IL-1 beta release. THP-1 LPS/ATP IL-1B secretion, AlphaLISA, 16 h; active compounds read low. activity change, % at 57.5 µM. hit rate 4.7% among 360,000. AID 743279; in the data active = activity change below about -50%; inconclusive = mostly about -30% to -49%
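THP-1 cells pretreated 1 hr with compounds (up to 57.5 uM final), then stimulated with LPS (250 ng/mL final) plus ATP (1.25 mM final); secreted IL-1B measured by AlphaLISA after 16 hr, decreased signal indicating inhibition.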
VP16 counter – inhibits Gal4-VP16 luciferase reporter, ROR gamma counter-screen; Drosophila S2 Gal4-VP16 UAS-luciferase, luminescence, 20 h; hit rate 3.5% among 310,000; Potency, µM (highest dose often 53.6 µM), usual class: inhibitors;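 also: Gal4-VP16 expression switched on by copper sulfate through the metallothionein promoter; nearly all actives have a fitted effect of over 50% in size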
A number is an active result; . = inactive; ? = inconclusive; / = not tested or not shown; ! = not confirmed by another sample; [ ] = another dose, or the depositor's remark. Unless noted, calls follow the shape of the dose curve; as a rule, active = well fitted curve in the direction sought with a large enough effect; inconclusive = small, poorly fitted or top-dose-only effect, or another doubt; inactive = no such curve, though single readings can be large; an effect the other way counts as inactive or inconclusive.

SMILES | DT40 TDP1 no CPT | ELG1 DNA repair | RORg inh | TDP1 cell CPT | IL-1B inflam inh | VP16 counter
COc1cc2nc(NC(=O)c3ccc(S(=O)(=O)N4CCCC4)cc3)sc2cc1OC | . | / | / | . | / | /
CCOc1ccccc1N1C(=O)c2ccc(C(=O)Nc3cccnc3)cc2C1=O | . | . | . | . | . | 12.6µM
CC(=O)c1cnn(-c2c(Cl)cc(Cl)cc2Cl)c1C | 18.4µM | ? | . | 16.4µM | . | .
Cc1ccc(CSc2nc(=O)c3c(n2C)NC(=O)CC3c2ccc(OC(C)C)cc2)cc1 (stereo unspecified) | . | / | / | ? | / | /
CC(NC(=S)Nc1ccc(F)cc1)C(c1cccs1)N1CCOCC1 (stereo unspecified) | ? | . | 4µM | ? | . | ?
COC(=O)c1sc(NC(=O)COc2c(C)cccc2C)nc1C | 12µM | ? | . | . | . | .
CCOc1cccc(C(=O)NC(=S)Nc2cccc(NC(=O)c3ccccc3Cl)c2)c1 | 20.6µM | 8.2µM | .[10 µM] | ? | ? | 0.631µM
Cc1cc(C)nc(/N=C(/NC(=O)c2ccccc2)Nc2ccccc2)n1 | . | . | . | . | . | .
CS(=O)(=O)c1ccc(Cl)c(NC(=O)CN2CCN(S(=O)(=O)/C=C/c3ccccc3)CC2)c1 | 3.26µM | / | / | ? | . | /
CN(C)c1ccc(/C=C/c2cc(/C=C/c3ccc(N(C)C)cc3)c3ccccc3n2)cc1 | 11µM | / | / | ? | / | /
CCN(CC)CCN(C(=O)/C=C/c1cccs1)c1nc2ccc(C)cc2s1 | 6.51µM | . | . | ? | . | .
Clc1ccccc1-c1nc2ccccc2c2nc3ccccc3n12 | 13µM | ? | . | ? | . | 20µM
O=C(Nc1cccc(C(F)(F)F)c1)c1cccnc1NCCc1ccccc1 | 16µM | . | ? | ? | -67 | ?
CN1C(=O)[C@@H]2[C@@H]3C[C@@H]([C@H]4ON=C(c5ccc(Cl)cc5)[C@@H]34)[C@@H]2C1=O | ? | . | . | . | . | .
CCc1ccccc1-n1nnc(-c2nsc(NC(=O)c3ccc(C)c(C)c3)n2)c1C | 18µM | / | / | ? | / | /
CCOC(=O)c1c(NC(=O)/C=C/c2ccc(C)cc2)sc(C(C)=O)c1C | . | / | / | . | / | /
O=C(Nc1cccc(NC(=O)c2cccnc2)c1)c1cccnc1 | . | . | . | . | . | .
Cc1ccc2c(c1)nnn2C1CCN(S(=O)(=O)c2ccc3ccccc3c2)CC1 | ? | ? | ? | ? | . | .
COc1ccc(CN(CCCn2cnc3c(OC)ncnc32)CCCn2cnc3c(OC)ncnc32)cc1 | ? | / | / | ? | . | /
Cc1nc(SC2CCOC2=O)c2c(C)c(C)sc2n1 (stereo unspecified) | . | . | 11µM | . | . | 16µM
O=C(COC(=O)[C@@H]1CC(O)CN1S(=O)(=O)c1ccccc1[N+](=O)[O-])c1ccccc1 (stereo partly specified) | . | . | ? | . | . | .
CCOc1ccc(/C=C2\SC(N3CCCCC3)=NC2=O)cc1 | 2.9µM | . | . | 6.5µM | . | .
COc1cc(Cn2c(=O)oc3ccc(C)cc32)ccc1OC(C)C | . | . | . | . | . | .
Cc1ccc(C(=O)NCc2cccnc2)cc1S(=O)(=O)N1CCCCCC1 | ? | . | . | . | . | .
Cc1[nH]n(-c2ccccc2)c(=O)c1C=NC1CCCCCC1 | ? | . | . | . | . | .
SMILES | DT40 TDP1 no CPT | ELG1 DNA repair | RORg inh | TDP1 cell CPT | IL-1B inflam inh | VP16 counter
CC(=O)OC(C)(C)C1Cc2cc3ccc(=O)oc3cc2O1 (stereo unspecified) | . | . | . | . | . | .
C#CCNC(=O)C[C@@H]1C[C@@]2(C(=O)OCC)CCC=C2N(Cc2cccc3ccccc23)C1=O | 16µM | / | / | ? | . | /
Cc1cnc(-n2ncc(C(=O)NCCN3CCOCC3)c2-c2cccs2)nc1-c1ccc(F)cc1 | . | / | / | . | / | /
Cc1cc2cc(C)c3nnc(SCc4ccccn4)n3c2cc1C | ? | . | . | 23µM | . | .
CCN(CC)c1ccc(/C=N/NC(=O)c2cc3ccccc3[nH]2)cc1 | ? | . | . | ? | . | .
COc1ccc(Cn2c(CCC(=O)Nc3cccc(Cl)c3)nc3cccnc32)cc1 | . | / | / | . | / | /
O=C(c1cc(-c2cccnc2)nc2ccccc12)N1CCCc2ccccc21 | ? | 21µM | . | ? | . | .
CCOC(=O)N/N=C\c1ccc(C)s1 | . | ? | . | . | ? | ?
Cc1cccc(N2CCN(C(=O)COc3ccc4c(C)cc(=O)oc4c3C)CC2)c1C | 15µM | 26µM | . | 13µM | ? | .
COCC(=O)Nc1cc(C(=O)N2CCSCC2)cc2nc(-c3ccccc3)n(C)c12 | . | / | / | . | / | /
CC(Nc1ncnc2sccc12)c1ccccc1 (stereo unspecified) | 0.92µM | ? | ? | 2.6µM | . | 1.4µM
COc1ccc(NC(=O)NC2(C(=O)N3CCCC(C)C3)CCCCC2)cc1 (stereo unspecified) | ? | ? | . | ? | . | .
CSc1nc(=S)cc(C)[nH]1 | ? | . | ? | 18µM | . | .
O=C(Nc1ccc(C2=NCCN2)cc1)c1ccc(C(=O)Nc2ccc(C3=NCCN3)cc2)c([N+](=O)[O-])c1 | 6.5µM | . | . | 6.5µM | . | .
CCOc1c(Br)cc(/C=C2\N=C(C)OC2=O)cc1Br | ? | . | . | 21µM | . | .
CC(=O)c1ccc(-c2ccc(/C=C(/Sc3n[nH]c(C)n3)C(=O)O)o2)cc1 | . | . | 5.62µM | . | . | ?
O=S(=O)(NCc1ccc(F)cc1)c1ccc(-c2cnc(C3CC3)o2)cc1 | 10.3µM! | . | . | 18.4µM | . | .
COc1ccc(N2CC(NC(=O)C3CCCC3)CC2=O)cc1OC (stereo unspecified) | . | / | / | . | / | /
CCc1c(C)sc(NC(=O)c2cc(-c3ccco3)on2)c1C#N | . | . | ? | . | . | .
CCN(CC)CCCN(Cc1cc2cc3c(cc2[nH]c1=O)OCO3)C(=S)NCc1ccco1 | . | . | . | . | . | .
COC(=O)Nc1ccc(OCc2ccccc2)cc1 | . | ? | ? | . | . | .
